Compound activity (PubChem BioAssay)
Shown are actives, neighbours in structure and some others; about 4.6% of the full set was active somewhere.
TIM10 inh: TIM10 yeast growth inhibition; S. cerevisiae TIM10 strain growth, BacTiter-Glo luminescence, 24 h; inhibition, % at 10 µM; 1.4% of 330,000 active; AID 463195;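 active means inhibition of 40% or more at the single tested concentration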;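 further: wild-type TIM10 isogenic control strain grown at permissive 25 °C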
NALP3 yeast inh: blocks the NALP3 inflammasome reconstituted in yeast. inhibition, % at 10 µM. Yeast reconstituted NLRP3/ASC/caspase-1, beta-gal luminescence, 24 h. 0.39% of 330,000 active;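 active means inhibition of 50% or more; inactive means inhibition below 50%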
SKKanGAS inh: blocks kanamycin growth of S. pyogenes SKKanGAS strain | 1.3% of 300,000 active | AID 1662 | inhibition, % at 7.5 µM | BacTiter-Glo, 6 h;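 active means mean replicate score, as percent of positive control median, at least 50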;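 further: strain carries kanamycin resistance gene driven by streptokinase promoter and grows in 40 µg/ml kanamycin; loss of luminescence reflects streptokinase promoter inhibition or plain growth inhibition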
tim23-1 inh: growth inhibitors of tim23-1 mutant yeast; S. cerevisiae tim23-1 growth, BacTiter-Glo luminescence, 24 h; inhibition, % at 20 µM; 1.3% of 330,000 active; AID 463212;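 active means growth inhibition of the mutant yeast at or above 50%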;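 further: temperature-sensitive mutant grown at 25 °C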
tim10-1 inh: inhibits growth of tim10-1 mutant yeast | inhibition, % at 20 µM | S. cerevisiae tim10-1 ts strain growth, BacTiter-Glo, 24 h | AID 463190 | 2.2% of 330,000 active;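 active means inhibition of at least 40%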;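 further: mutant grown at 25 °C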
tim10 confirm: TIM10 yeast growth inhibition, confirmed; shares compounds with TIM10 inh; S. cerevisiae tim10 strain growth, BacTiter-Glo luminescence, 24 h; inhibition, % at 10 µM; 63% of 4,600 active;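 active means inhibition of yeast growth at or above a set limit in either of two replicates at 10 µM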; further: this counterscreen used the strain with wild-type TIM10
Numbers stand for hits; – = inactive; · = not tested or not shown.

SMILES | TIM10 inh | NALP3 yeast inh | SKKanGAS inh | tim23-1 inh | tim10-1 inh | tim10 confirm
CC12CC3CC(C)(C1)CC(C(=O)N1CCN(C(=O)C4CCCO4)CC1)(C3)C2 (centres undefined) | – | – | – | – | – | ·
CC(C)Cn1c(SCC(N)=O)nnc1-c1cccc(S(=O)(=O)N2CCOCC2)c1 | 58 | – | · | – | – | –
CCOc1ccccc1Nc1ccnc2cc(Cl)ccc12 | – | – | – | – | – | ·
COc1ccc(-c2cc3c(nn2)-c2ccccc2C3=O)cc1 | 42 | – | – | – | – | 45
CCN(CC)S(=O)(=O)c1ccc(Cl)c(C(=O)OC2CC(C)OC2=O)c1 (centres undefined) | – | – | – | – | – | ·
C/C(=N/NC(=O)CNC(=O)c1cccs1)c1ccco1 | – | – | – | – | – | ·
Cc1[nH]n(-c2ccccc2)c(=O)c1/C=N/NC(=O)c1cccc([N+](=O)[O-])c1 | – | – | · | – | – | ·
CC(=O)NC/C(C)=N\Nc1ccc([N+](=O)[O-])cc1 | 49 | – | – | – | – | –
Cc1cc(C(=O)CN2C(=O)C3CC=CCC3C2=O)c(C)n1-c1ccccc1 (centres undefined) | 43 | – | – | – | – | –
O=C(CN1CCC(C(=O)c2ccc(F)cc2)CC1)Nc1ccccc1Cl | – | – | – | – | – | ·
CCOc1cc(/C=C2\SC(=NC)N(C)C2=O)c(Br)cc1OC(C)=O | 82 | – | – | – | – | –
CCC1=NN(C(=O)c2ccc(Cl)cc2)C(O)(c2ccc(C)cc2)C1 (centres undefined) | – | – | – | – | – | ·
CCOC(=O)COn1c(=O)c(-c2cccs2)[n+]([O-])c2ccccc21 | 42 | – | – | – | – | –
COc1cccc(-n2nnnc2S(C)(=O)=O)c1 | 59 | – | – | – | – | 48
COc1cccc(N2CCN(C(=O)c3ccc4nc(N5CCC(C)CC5)sc4c3)CC2)c1 | 42 | – | – | – | – | 42
COc1ccc(N(CC(=O)NCc2cccs2)S(=O)(=O)c2ccc(F)cc2)cc1 | – | – | · | – | – | ·
CCc1nc(SCC(=O)Nc2cc(OC)ccc2OC)c2c(C)c(C)sc2n1 | – | – | – | – | – | ·
CCc1ccc(NC(=O)C(=O)NCC2CCCN2S(=O)(=O)c2ccccc2)cc1 (centres undefined) | – | – | – | – | – | ·
O=C(Cn1ccc2ccccc2c1=O)N1CCN(c2cccc(Cl)c2)CC1 | 54 | – | – | – | – | –
O=C(CCSc1nc(-c2ccco2)cc(C(F)(F)F)n1)N1CCN(c2ccccn2)CC1 | 40 | – | – | – | – | 32
S=C(NCCc1ccccc1)N/N=C/c1cccs1 | 41 | – | – | – | – | 38
CCOc1ccc(CCNC(=O)COc2cccc(-n3cnnn3)c2)cc1OCC | – | – | – | – | – | ·
CC(=O)c1ccc(NC(=S)Nc2ccc(Br)c(Cl)c2)cc1 | 42 | – | 95 | – | – | –
O=S(=O)(c1cccc(Cl)c1)N1CCN(S(=O)(=O)c2ccc3c(c2)OCCO3)CC1 | – | – | · | – | – | ·
Cc1ccc2nc(/C(C#N)=C\c3ccc([N+](=O)[O-])o3)[nH]c2c1 | 84 | – | 89 | – | – | 95
SMILES | TIM10 inh | NALP3 yeast inh | SKKanGAS inh | tim23-1 inh | tim10-1 inh | tim10 confirm
COC(=O)CCCCCN1C(=O)/C(=C\c2ccncc2)SC1=S | 42 | – | – | – | – | 28
CC(C)/C=C(/C(=O)c1ccc(Cl)cc1Cl)n1cncn1 | 42 | – | – | – | – | –
COc1ccc(NC(C)C(=O)Nc2cc(C(F)(F)F)ccc2N2CCOCC2)c(OC)c1 (centres undefined) | 41 | – | – | – | – | –
CCCNC(=S)Nc1ccccc1 | – | – | – | – | – | ·
CN(C(=O)CSc1nnc(CN2CCCC2)n1Cc1ccccc1)c1ccccc1 | – | – | – | – | – | ·
CCn1ncc(Br)c1C(=O)Nc1ccc(C(=O)OC(C)C)cc1 | 44 | – | – | – | – | –
CC(C)(C)c1ccc(C(=O)NCCC(=O)N2CCC3(CC2)NCCc2[nH]cnc23)cc1 | – | – | – | – | – | ·
O=C(Cn1cnc2c(oc3ccccc32)c1=O)c1ccccc1 | 49 | – | – | – | – | –
Cc1cc(F)ccc1NCc1cc2c(cc1[N+](=O)[O-])OCO2 | 45 | – | – | – | – | 41
COc1ccc(NC(=O)c2c(-c3c(Cl)cccc3Cl)noc2C)c(OC)c1 | – | – | – | – | – | ·
CCC1Nc2ncnc(N3CCN(c4ccccc4)CC3)c2N(Cc2ccc(Br)cc2)C1=O (centres undefined) | – | – | – | – | – | ·
CCOC(=O)c1ccc(S(=O)(=O)n2c(CN3CCCCC3)nc3ccccc32)cc1 | 50 | – | – | – | – | –
CC(=O)O[C@]1(C(C)=O)CC[C@H]2[C@@H]3C[C@H](C)C4=CC(=O)CC[C@]4(C)[C@H]3CC[C@@]21C | – | – | – | – | – | ·
COc1ccc(-c2oc3ncn(CCN4CCOCC4)c(=N)c3c2-c2ccc(OC)cc2)cc1 | 42 | – | – | – | – | –
Cc1ccc(-c2nn(-c3ccccc3)cc2CO)cc1 | – | – | – | – | – | ·
COc1ccc(CCNC(=O)c2ccc3c(c2)OCCO3)cc1 | – | – | – | – | – | ·
CCS(=O)CC(=O)Nc1c(-c2ccccc2)oc2ccccc2c1=O (centres undefined) | – | – | – | – | – | ·
O=C(COc1cccc(NC(=O)c2ccccc2)c1)c1ccccc1 | – | – | – | – | – | ·
O=C(Nc1ccncc1)c1cn(-c2ccccc2)nc1-c1cccs1 | 44 | – | – | – | – | 53
COc1ccc(-c2nn(-c3ccccc3)cc2C(=O)Nc2nccs2)cc1 | 43 | – | – | – | – | –
O=C1CC2(CCN(C(=O)C3CC(=O)N(c4ccc(F)cc4)C3)CC2)Oc2ccccc21 (centres undefined) | – | – | – | – | – | ·
N#C/C(=C\c1ccc([N+](=O)[O-])o1)c1nc2ccccc2[nH]1 | 59 | – | – | – | – | 66
c1coc(C2Nc3ccccc3C3OCCC23)c1 (centres undefined) | – | – | – | – | – | ·
O=C(Nc1ccc(N2CCCCC2)c(Cl)c1)c1ccc2c(c1)OCCO2 | 45 | – | – | – | – | –
N/C(=N\OC(=O)c1ccc2c(c1)OCO2)c1cccnc1 | – | – | – | – | – | ·
SMILES | TIM10 inh | NALP3 yeast inh | SKKanGAS inh | tim23-1 inh | tim10-1 inh | tim10 confirm
N#Cc1ccc(-c2nc3ccc(Br)cc3c(=O)n2O)cc1 | – | – | – | – | – | ·
CS(=O)(=O)Nc1cc2c3c(c1)CCC(=O)N3CCC2 | – | – | – | – | – | ·
COc1ccc(C(=O)N2CCCC(c3ccccc3)=N2)cc1 | 45 | – | – | – | – | –
C/C(=N\NC(=O)CNc1cccc2ccccc12)c1ccccc1 | 42 | – | – | – | – | –
Cc1ccc(CNC(=O)c2cn(C3CCCCC3)c(=O)c3c2c2ccccc2n3C)o1 | 43 | – | – | – | – | –
Clc1ccc(-c2nnn(Cc3nc4ccccc4s3)n2)cc1 | – | – | – | – | – | ·
O=C(CSc1ccc(F)cc1)Nc1cccc(S(=O)(=O)N2CCOCC2)c1 | – | – | · | – | – | ·
CC(C)(C)C(=O)NC(=S)Nc1cc(C(F)(F)F)ccc1N1CCOCC1 | 48 | – | – | – | – | –
